Conditions in all cases: mRNA level, 48 h; actives raise or lower the signal
Read-out in test [1]: Cyclin Dependent Kinase Inhibitor 1A (CDKN1A), CDKN1A (gene 1026)
Nature of the test: LTEA_HepaRG_CDKN1A: Life Technologies and Expression Analysis (LTEA) Assay for Cyclin Dependent Kinase Inhibitor 1A (CDKN1A) using HepaRG (AID 2283450). An outline of the steps:
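HepaRG, 48 h dosing, 8-pt half-log series from 100 uM top, 0.5% DMSO vehicle, duplicates. Readout: TaqMan qRT-PCR of CDKN1A transcript, housekeeping-normalized (ACTB, GAPDH, POLR2A). Up/down curve fit relative to DMSO.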

Read-out in test [2]: Cyclin D1 (CCND1), CCND1 (gene 595)
Nature of the test: LTEA_HepaRG_CCND1: Life Technologies and Expression Analysis (LTEA) Assay for Cyclin D1 (CCND1) using HepaRG (AID 2283451). In outline:
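qRT-PCR (Fluidigm 96.96 array) read-out of transcript level, housekeeping-normalized (ACTB/GAPDH/POLR2A). HepaRG cells, 48 h chemical exposure, 8-point half-log series from 100 uM, 0.5% DMSO vehicle; gain or loss relative to DMSO baseline.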

Read-out in test [3]: catalase (CAT), CAT (gene 847)
The test can be described thus: LTEA_HepaRG_CAT: Life Technologies and Expression Analysis (LTEA) Assay for catalase (CAT) using HepaRG (AID 2283452). An outline of the steps: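 Expression of CAT was quantified by TaqMan qRT-PCR with ACTB/GAPDH/POLR2A normalization after 48 h chemical exposure of HepaRG. Eight-point half-log series, top 100 uM, in 0.5% DMSO; gain or loss fitted against vehicle.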

Read-out in test [4]: flavin-containing dimethylaniline monooxygenases 3 (FMO3), FMO3 (gene 2328)
The test can be described thus: LTEA_HepaRG_FMO3: Life Technologies and Expression Analysis (LTEA) Assay for flavin-containing dimethylaniline monooxygenases 3 (FMO3) using HepaRG (AID 2283453).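 For AC50: differentiated human HepaRG liver cells in serum-free induction medium.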 In outline:
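Eight-point concentration-response in serum-free HepaRG cultures (top 100 uM, 0.5% DMSO, 48 h). Read-out: FMO3 mRNA level normalized to three endogenous control genes, fitted bidirectionally versus vehicle.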

Read-out in test [5]: Cytochrome P450 (CYP1A1), CYP1A1 (gene 1543)
The test can be described thus: LTEA_HepaRG_CYP1A1: Life Technologies and Expression Analysis (LTEA) Assay for Cytochrome P450 (CYP1A1) using HepaRG (AID 2283454). In outline:
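qRT-PCR read-out: CYP1A1 transcript normalized to three housekeeping genes, fitted bidirectionally against 0.5% DMSO vehicle baseline. Human HepaRG cells, 48 h chemical exposure, 8-point half-log series topping at 100 uM.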

Read-out in test [6]: CFLAR gene, CFLAR (gene 8837)
The test can be described thus: LTEA_HepaRG_CFLAR: Life Technologies and Expression Analysis (LTEA) Assay for CFLAR gene using HepaRG (AID 2283455). An outline of the steps:
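Transcript level by qRT-PCR (normalized to ACTB, GAPDH and POLR2A) after 48 h chemical exposure of HepaRG cells, top concentration 100 uM with half-log steps, 0.5% DMSO vehicle, duplicates; fitted bidirectionally against DMSO baseline.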

Read-out in test [7]: Forkhead box O1 (FOXO1), FOXO1 (gene 2308)
The test can be described thus: LTEA_HepaRG_FOXO1: Life Technologies and Expression Analysis (LTEA) Assay for Forkhead box O1 (FOXO1) using HepaRG (AID 2283456). An outline of the steps:
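FOXO1 transcript quantified by qRT-PCR after 48 h chemical exposure (top 100 uM, half-log steps, 0.5% DMSO) of HepaRG cells, housekeeping-normalized (ACTB/GAPDH/POLR2A). Changes fitted in both directions relative to vehicle.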

Read-out in test [8]: growth arrest and DNA damage 45 (GADD45A), GADD45A (gene 1647)
The test can be described thus: LTEA_HepaRG_GADD45A: Life Technologies and Expression Analysis (LTEA) Assay for growth arrest and DNA damage 45 (GADD45A) using HepaRG (AID 2283458). In outline:
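HepaRG, 48 h exposure, 8 conc. (top 100 uM, half-log steps), 0.5% DMSO vehicle, duplicates. Read-out: qRT-PCR mRNA level, housekeeping-normalized (ACTB/GAPDH/POLR2A). Curves fit bidirectionally vs DMSO baseline.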

Read-out in test [9]: Forkhead box O3 (FOXO3), FOXO3 (gene 2309)
The test can be described thus: LTEA_HepaRG_FOXO3: Life Technologies and Expression Analysis (LTEA) Assay for Forkhead box O3 (FOXO3) using HepaRG (AID 2283459). In outline: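 FOXO3 transcript measured by qRT-PCR (normalized to ACTB, GAPDH, POLR2A) after 48 h exposure of HepaRG cells in serum-free induction medium. Duplicates, eight half-log concentrations up to 100 uM, 0.5% DMSO; gain or loss fitted against DMSO.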

Read-out in test [10]: ABC Transporter (ABCB1), ABCB1 (gene 5243)
The test can be described thus: LTEA_HepaRG_ABCB1: Life Technologies and Expression Analysis (LTEA) Assay for ABC Transporter (ABCB1) using HepaRG (AID 2283460). An outline of the steps: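 ABCB1 transcript level measured by TaqMan qRT-PCR against three housekeeping genes after 48 h chemical exposure of differentiated HepaRG cells. Top concentration 100 uM, half-log steps, eight points, 0.5% DMSO vehicle; bidirectional fit relative to DMSO.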

Read-out in test [11]: ABC Transporter (ABCB11), ABCB11 (gene 8647)
Nature of the test: LTEA_HepaRG_ABCB11: Life Technologies and Expression Analysis (LTEA) Assay for ABC Transporter (ABCB11) using HepaRG (AID 2283463). An outline of the steps:
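ABCB11 transcript levels quantified by TaqMan qRT-PCR against three housekeeping genes after 48 h chemical exposure of HepaRG cultures. Concentrations up to 100 uM in half-log steps, 0.5% DMSO vehicle; both induction and suppression scored.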

Read-out in test [12]: ABC Transporter (ABCC2), ABCC2 (gene 1244)
The test can be described thus: LTEA_HepaRG_ABCC2: Life Technologies and Expression Analysis (LTEA) Assay for ABC Transporter (ABCC2) using HepaRG (AID 2283464). An outline of the steps: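 qRT-PCR (TaqMan, Fluidigm array) read-out of ABCC2 mRNA, normalized to three housekeeping genes. Differentiated HepaRG cells were treated 48 h in serum-free induction medium with 8-point half-log series from 100 uM in 0.5% DMSO; curves fitted bidirectionally relative to DMSO.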

Read-out in test [13]: Broad substrate specificity ATP-binding cassette transporter ABCG2 (Homo sapiens) (UniProt Q9UNQ0)
The test can be described thus: LTEA_HepaRG_ABCG2: Life Technologies and Expression Analysis (LTEA) Assay for ABC Transporter (ABCG2) using HepaRG (AID 2283465). In outline:
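ABCG2 transcript was quantified by TaqMan qRT-PCR against three housekeeping genes in HepaRG cells. Cells were treated in duplicate for 48 h across an 8-point half-log series up to 100 uM, with 0.5% DMSO vehicle. Gain or loss versus DMSO was fit.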

Read-out in test [14]: ATP-citrate lyase (ACLY), ACLY (gene 47)
Nature of the test: LTEA_HepaRG_ACLY: Life Technologies and Expression Analysis (LTEA) Assay for ATP-citrate lyase (ACLY) using HepaRG (AID 2283466). In outline:
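ACLY mRNA quantified by qRT-PCR on Fluidigm arrays against three housekeeping genes, after 48 h chemical treatment of HepaRG cells (top concentration 100 uM, half-log steps, 0.5% DMSO vehicle). Up- or down-regulation fitted relative to DMSO.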

Read-out in test [15]: Alkaline Phosphatase, Placental (ALPP) gene, ALPP (gene 250)
The test can be described thus: LTEA_HepaRG_ALPP: Life Technologies and Expression Analysis (LTEA) Assay for Alkaline Phosphatase, Placental (ALPP) gene using HepaRG (AID 2283468).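 For AC50: differentiated human HepaRG liver cells in serum-free induction medium.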 An outline of the steps:
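qRT-PCR readout of ALPP mRNA (Fluidigm TaqMan), normalized to ACTB/GAPDH/POLR2A, after 48 h chemical exposure of HepaRG cells; 8-point half-log series, top 100 uM, 0.5% DMSO vehicle. Bidirectional curve fit versus DMSO baseline.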

Read-out in test [16]: Bcl-2 (BAD) gene, BAD (gene 572)
The test can be described thus: LTEA_HepaRG_BAD: Life Technologies and Expression Analysis (LTEA) Assay for Bcl-2 (BAD) gene using HepaRG (AID 2283469). In outline: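 Read-out: qRT-PCR of BAD mRNA, normalized to three housekeeping genes. Human HepaRG cultures got 48 h chemical exposure in 0.5% DMSO, duplicate eight-point half-log series topping at 100 uM. Gain or loss of signal fitted versus DMSO vehicle.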

Read-out in test [17]: growth arrest and DNA damage 45 (GADD45B), GADD45B (gene 4616)
Nature of the test: LTEA_HepaRG_GADD45B: Life Technologies and Expression Analysis (LTEA) Assay for growth arrest and DNA damage 45 (GADD45B) using HepaRG (AID 2283461). An outline of the steps:
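qRT-PCR read-out (Fluidigm TaqMan, housekeeping-normalized) of mRNA change in human HepaRG cells after 48 h chemical exposure; 8-point curve, top 100 uM, half-log steps, 0.5% DMSO vehicle; gain or loss fitted relative to DMSO baseline.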

Molecules are shown by their SMILES. Calls of active or inactive are those of the source. Rule for the calls: active = hit-call score of the fitted dose curve at least 0.9, where 1 is the maximum; inactive = score below 0.9.

What is called AC50 is the midpoint of the concentration-response curve, whichever way the signal moves.

Sequence of Broad substrate specificity ATP-binding cassette transporter ABCG2 (Homo sapiens) (Q9UNQ0 whole entry, looked up): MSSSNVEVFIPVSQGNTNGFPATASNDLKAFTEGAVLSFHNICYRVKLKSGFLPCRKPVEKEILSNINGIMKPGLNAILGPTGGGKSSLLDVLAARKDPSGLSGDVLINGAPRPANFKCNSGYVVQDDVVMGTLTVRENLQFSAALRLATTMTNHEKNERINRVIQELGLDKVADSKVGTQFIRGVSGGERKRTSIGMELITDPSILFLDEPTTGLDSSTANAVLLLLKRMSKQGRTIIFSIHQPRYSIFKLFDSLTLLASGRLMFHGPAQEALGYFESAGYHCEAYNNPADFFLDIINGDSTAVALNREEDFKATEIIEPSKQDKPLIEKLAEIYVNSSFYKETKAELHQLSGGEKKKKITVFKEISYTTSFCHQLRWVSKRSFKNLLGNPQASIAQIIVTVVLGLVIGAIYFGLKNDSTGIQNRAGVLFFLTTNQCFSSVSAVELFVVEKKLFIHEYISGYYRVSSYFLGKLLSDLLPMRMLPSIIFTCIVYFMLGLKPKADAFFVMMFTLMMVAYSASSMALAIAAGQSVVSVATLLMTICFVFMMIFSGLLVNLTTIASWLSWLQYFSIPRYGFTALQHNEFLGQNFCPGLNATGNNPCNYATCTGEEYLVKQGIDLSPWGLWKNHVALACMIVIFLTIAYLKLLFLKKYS

Consider `C[C@]12CC[C@@H]3c4ccc(O)cc4CC[C@H]3[C@@H]1CC[C@H]2O`, for which the AC50 is 50 µM (active) in test [1]; 18.5 µM (active) in test [5]; 69 µM (active) in test [11]; 5.42 µM (active) in [13]; 50 µM (active) in [15]. Moreover, the result in test [2], in [3], in test [4], in [6], in [7] and in test [8] was inactive. The outcome in test [9], in test [10], in test [12], in test [14] and in test [16] was inactive.

Regarding `CC[C@H](NC(=O)c1cc(F)ccc1NS(=O)(=O)c1cccc2cccnc12)c1ccccc1`, the result in test [1], in test [2], in test [6], in [7], in test [8] and in [9] was inactive. Further, the outcome in [17], in test [13], in [14], in test [15] and in test [16] was inactive. The AC50 in [3] is 59.2 µM (active); in test [4], 34 µM (active); in test [5], 47.1 µM (active); in test [10], 1.34 µM (active); in [11], 47.8 µM (active); in test [12] it was 11.7 µM (active).
